# Cruzain inh noDet = cruzain (T. cruzi) inhibition without detergent; P25779; purified cruzain, Z-FR-AMC fluorescence, no detergent; Potency, µM, without a hit: max response, negative = inhibition, hits mostly inhibitors; 200,000 compounds, 2.3% hits;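 further: plate controls were enzyme without inhibitor for no effect and buffer without enzyme for full effect; nearly all actives have a fitted effect of over 40% in size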
# Target sequence (P25779 123-467 limits assumed): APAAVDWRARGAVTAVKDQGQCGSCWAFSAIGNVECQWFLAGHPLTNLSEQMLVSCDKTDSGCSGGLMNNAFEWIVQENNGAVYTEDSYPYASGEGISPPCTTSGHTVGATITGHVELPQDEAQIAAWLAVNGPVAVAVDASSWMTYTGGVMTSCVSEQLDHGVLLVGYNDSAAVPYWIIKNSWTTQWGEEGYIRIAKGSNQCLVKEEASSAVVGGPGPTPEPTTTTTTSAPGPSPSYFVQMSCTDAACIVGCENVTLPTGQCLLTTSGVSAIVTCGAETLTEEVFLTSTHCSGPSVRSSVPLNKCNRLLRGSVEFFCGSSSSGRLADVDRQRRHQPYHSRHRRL
#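 Purified cruzain at 1.5 nM, pre-incubated 15 min with compound at room temperature in 100 mM sodium acetate pH 5.5, 5 mM DTT, 0.00005% Triton X-100. Reaction started with 2 uM Z-FR-AMC; AMC fluorescence increase over 60 s gives rate.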
# Cruzain Triton = inhibitors of Trypanosoma cruzi cruzain with detergent | 200,000 compounds, 0.43% hits | AID 1478 | P25779 | Potency, µM, for inactives: max response, negative = inhibition, usual class: inhibitors | purified cruzain, Z-FR-AMC fluorescence, 0.01% Triton;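 further: plate controls were neutral wells for no effect and buffer without enzyme for full effect; nearly all actives have a fitted effect of over 40% in size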
#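 In this qHTS format, compounds are incubated with 1.5 nM cruzain for 15 min at room temperature before 2 uM Z-FR-AMC is added. Release of AMC is followed at 360/450 nm, and progress is taken as the 60 s fluorescence difference.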
# * = called active by the depositor; ? = inconclusive. The list is not random: actives were taken first. Their share in the collection is about 2.5%. The call rests on the fitted dose curve; in most records, active means well fitted curve in the direction sought with a large enough effect; inconclusive means small, poorly fitted or top-dose-only effect, or another doubt; inactive means no such curve, though single readings can be large; an effect the other way counts as inactive or inconclusive. Potency means the concentration at half of the fitted maximal effect.
SMILES,Cruzain inh noDet,Cruzain Triton
Cc1ccc2c(c1)-c1c(ssc1=S)C(C)(C)N2C(=O)c1ccco1,15.8µM*,-16.2%
O=S(=O)(c1ccc(Cl)cc1)c1nc(-c2cccs2)oc1SCc1ccccc1F,?,-8.1%
CC(C)(C)NCC(O)c1ccccc1Cl (stereo unspecified),-6.8%,3.1%
O=C1CCC(c2ccccc2)=NN1c1nc2ccccc2s1,0.4%,5.6%
COc1ccc(Nc2nc(C)c3ccccc3n2)cc1,-4.1%,-4.6%
O=C(CCCCn1c(=O)c2ccccc2n(Cc2cccc(F)c2)c1=O)NCc1ccc2c(c1)OCO2,3.5%,-2.1%
COc1ccc(-n2c(=O)c(-c3cccs3)nc3cnc(Nc4ccccc4)nc32)cc1,4.7%,-0.5%
c1ccc2sc(SCN(C3CCCCC3)C3CCCCC3)nc2c1,5.7%,-1.8%
COCCN(CCOC)S(=O)(=O)c1ccc(C(=O)Nc2nc(C)c(C(C)=O)s2)cc1,21.1%,-9.1%
CCOc1cc(/C=N/NC(=O)C(C)Sc2ccccn2)ccc1O (stereo unspecified),2.2%,-3.4%
Nc1cccc(C2=Nc3cccc4cccc(c34)N2)c1,7.94µM*,-2.6%
CCOc1ccccc1CNC(=O)c1cc2oc3ccccc3c2n1CC,31.6µM*,-17.0%
Cc1ccc(S(=O)(=O)/N=C2/C=C(C3C(=O)CC(C)(C)CC3=O)C(=O)c3ccccc32)cc1,-16.0%,-5.6%
CCCCCn1c(N)c(C(=O)NCc2cccs2)c2nc3ccccc3nc21,4.1%,0.2%
c1ccc(-c2nccc(-c3ccc(-n4cnc5ccccc54)cc3)n2)cc1,15.8µM*,-1.7%
N#Cc1c(-c2ccco2)nc(SCC(=O)Nc2cccc(Cl)c2)[nH]c1=O,1.4%,-19.5%
Nc1ccn([C@@H]2O[C@H](COC(=O)C34CC5CC(CC(C5)C3)C4)[C@@H](O)[C@@H]2O)c(=O)n1,2.3%,0.5%
N#C[C@H]1[C@H](c2ccccc2)[C@](C#N)(C(=O)c2ccccc2)[C@@H]2C=Cc3ccccc3N21,25.1µM*,-3.9%
COc1cc(NC(=O)C2CCCN(S(=O)(=O)c3cn(C)cn3)C2)cc(OC)c1 (stereo unspecified),-6.9%,-0.4%
COC(=O)c1ccccc1NC(=O)Cc1nc(-c2ccccc2)sc1-c1ccc(C)cc1,25.1µM*,-4.0%
COc1ccc(-c2nc(SCC(=O)c3ccc(OC)c(Br)c3)n[nH]2)cc1,3.0%,-2.3%
c1ccc(-n2nnnc2-n2cnc3ccccc32)cc1,8.0%,3.1%
CCn1nc(C)c(NC(=O)/C=C/c2ccc(OC)c(COc3ccc(Cl)cc3Br)c2)c1C,3.5%,-2.2%
Cc1ccccc1CN1c2ccccc2-c2nc(SCC(=O)c3ccc(Cl)cc3)ncc2S1(=O)=O,-14.8%,1.1%
Cc1ccc(OCC(=O)Nc2ccc3nc(SCC(=O)N4CCOCC4)sc3c2)cc1C,-0.4%,-0.3%
SMILES,Cruzain inh noDet,Cruzain Triton
Cc1ccc(C)c(CN2C(=O)c3ccccc3S(=O)(=O)c3ccc(C(=O)OCC4CCCO4)cc32)c1 (stereo unspecified),-24.6%,-0.6%
COc1ccc(/C=C/C(=O)NCc2cn(C)nc2C)cc1COc1ccc(Cl)cc1Br,-2.8%,14.1µM*
COc1ccc(C2=Nc3cccc4cccc(c34)N2)cc1,3.16µM*,-3.5%
Cc1ccccc1CN1c2ccccc2-c2nc(SCC(=O)NCc3ccccc3)ncc2S1(=O)=O,-5.7%,2.3%
CSc1nc(N(C)CCO)c2sc3nc(-c4ccco4)c4c(c3c2n1)CCC4,-24.8%,8.91µM*
COC(=O)CSc1ncc2c(n1)-c1ccccc1N(Cc1ccccc1C)S2(=O)=O,12.6µM*,0.0%
CC(C)C1=Nc2cccc3cccc(c23)N1,-10.3%,0.6%
COc1ccc2c(CNC3CCCCCC3)c(C(=O)O)n(Cc3ccc(C)cc3)c2c1,-3.4%,-5.4%
COc1ccc(NS(=O)(=O)c2ccc(N/N=C(\C)c3ccncc3)c([N+](=O)[O-])c2)cc1,12.6µM*,-7.9%
CCOC(=O)c1cc(-c2ccc(OC)cc2)n(CCC(=O)Nc2cccc(C(C)=O)c2)c1C,30.7%,-7.6%
Cc1cc(C)c(CN2C(=O)c3ccccc3S(=O)(=O)c3ccc(C(=O)OCC4CCCO4)cc32)c(C)c1 (stereo unspecified),12.6µM*,-2.0%
C=C(C(C)=O)C(O)c1cccc(OC)c1 (stereo unspecified),-3.1%,2.3%
O=C(CSc1cn(CC(=O)N2CCCCC2)c2ccccc12)NCc1ccccc1,5.7%,-2.1%
COc1cccc(OC)c1C(=O)Nc1cccc(-c2nc3cc(C)cc(C)c3o2)c1,-24.7%,-5.2%
Cc1ccc(CNC(=O)c2cnc(N3CCCCC3)c3ccccc23)cc1,-9.4%,-13.0%
COc1ccc(C(=O)Nc2oc(-c3ccccc3)c(-c3ccccc3)c2C#N)cc1,31.6µM*,-2.2%
CCOC(=O)c1cc(C)n(CC2CCC(C(=O)Nc3ccc(OC)cc3)CC2)c1C (stereo unspecified),15.5%,-8.3%
CSc1cc(-c2ccccc2)n(Cc2ccc(Cl)cc2Cl)c(=O)c1C#N,25.1µM*,4.5%

# Bioassay records deposited in PubChem by National Center for Advancing Translational Sciences (NCATS).
